Source: PubChem (several laboratories)
A selection: hits, their analogues and other compounds. The true share with any hit is near 4.6%.
tim23-1 inh: tim23-1 yeast growth inhibition. inhibition, % at 20 µM. actives 1.3% (n = 330,000). S. cerevisiae tim23-1 growth, BacTiter-Glo luminescence, 24 h;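 active = growth inhibition of the mutant yeast at or above 50%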;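 note: temperature-sensitive mutant grown at 25 °C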
TIM10 inh: inhibits growth of TIM10 yeast strain; S. cerevisiae TIM10 strain growth, BacTiter-Glo luminescence, 24 h; inhibition, % at 10 µM; actives 1.4% (n = 330,000);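 active = inhibition of 40% or more at the single tested concentration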;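 note: wild-type TIM10 isogenic control strain grown at permissive 25 °C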
NALP3 yeast inh: NALP3 inhibition in yeast; AID 2825; actives 0.39% (n = 330,000); inhibition, % at 10 µM; Yeast reconstituted NLRP3/ASC/caspase-1, beta-gal luminescence, 24 h;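 active = inhibition of 50% or more; inactive = inhibition below 50%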
SKKanGAS inh: inhibitors of SKKanGAS S. pyogenes growth in kanamycin (SK-promoter or general growth effect); BacTiter-Glo, 6 h; inhibition, % at 7.5 µM; actives 1.3% (n = 300,000);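 active = mean replicate score, as percent of positive control median, at least 50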;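 note: strain carries kanamycin resistance gene driven by streptokinase promoter and grows in 40 µg/ml kanamycin; loss of luminescence reflects streptokinase promoter inhibition or plain growth inhibition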
tim10-1 inh: tim10-1 yeast growth inhibition; inhibition, % at 20 µM; actives 2.2% (n = 330,000); S. cerevisiae tim10-1 ts strain growth, BacTiter-Glo, 24 h; AID 463190;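 active = inhibition of at least 40%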;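 note: mutant grown at 25 °C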
tim10-1 conf: confirmation of tim10-1 mutant yeast growth inhibitors; shares compounds with tim10-1 inh; S. cerevisiae tim10-1 ts strain growth, BacTiter-Glo, 24 h; inhibition, % at 20 µM; actives 56% (n = 7,400); AID 463213;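 active = inhibition of yeast growth at or above a set limit in either of two repeat tests at 20 µM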;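 note: tim10-1 mutant grown at permissive 25 °C to find synthetic lethal compounds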
Hits are given with their value; i = inactive; nt = not tested or not shown.

SMILES	tim23-1 inh	TIM10 inh	NALP3 yeast inh	SKKanGAS inh	tim10-1 inh	tim10-1 conf
NS(=O)(=O)c1ccc(NC(=O)COC(=O)c2cnc(Cl)c(Cl)c2)cc1	i	i	i	i	i	nt
CCCCCCCCCCS(=O)(=O)N/N=C/c1ccccc1OC	i	i	i	i	i	nt
O=c1c2cn[nH]c2nc(SCc2ccccc2F)n1-c1ccc(Br)cc1	i	i	i	i	42	i
CCOc1ccc(-n2c(SCC(=O)Nc3ccc4c(c3)OCO4)nc3ccccc3c2=O)cc1	i	i	i	i	i	nt
CCN1c2ccccc2-c2nc3ccccc3n2C1c1cccs1 (configuration not stated)	i	i	i	i	40	i
CCc1ccccc1N(CC)C(=O)C1CCN(c2ncnc3c2nc2n3CCCCC2)CC1	i	i	i	i	42	i
O=S(=O)(c1ccc(-c2csc(-c3cccnc3)n2)cc1)N1CCOCC1	i	i	i	i	42.1	i
COc1ccc(C)cc1NC(=O)CNC(=O)[C@@H]1Cc2ccccc2CN1	i	i	i	i	i	nt
S=c1[nH]c2cc(-c3ccccc3)ccc2o1	i	i	i	i	43	i
O=C(O)CN1C(=O)/C(=C\C(Br)=C\c2ccccc2)SC1=S	i	i	i	i	43	35
O=C(Cc1ccon1)c1ccc(O)cc1O	i	i	i	i	i	nt
CN(C)CCCN(C(=O)c1cc2cc([N+](=O)[O-])ccc2s1)c1nc2cc3c(cc2s1)OCCO3	i	i	i	i	79	27
CCN(CC)S(=O)(=O)c1ccc2oc(C(=O)N3CCc4ccccc4C3)c(C)c2c1	i	i	i	i	43	30
O=C(N1CCCCCC1)n1c(Cc2ccccc2)nc2ccccc21	i	i	i	i	41	42
CCOC(=O)N1CCN(C(=O)c2ccc(NC(C)=O)cc2)CC1	i	i	i	i	i	nt
O=C(NCC1CC1)c1cc(-c2ccccc2)nn1CC1CC(c2cccnc2)=NO1 (configuration not stated)	i	i	i	i	i	nt
CCCOc1nc2ccccc2cc1/C=C/C(=O)O	i	i	i	i	i	nt
CCCN(CC(=O)Nc1cc(Cl)cc(Cl)c1)CC(=O)Nc1ccc(F)c(F)c1F	i	i	i	82	51	i
Cc1ccc2nc(/C(C#N)=C\c3ccc(N4CCOCC4)o3)[nH]c2c1	i	i	i	i	i	nt
NNC(=O)c1[nH]c2ccccc2c1-c1ccccc1	i	i	i	i	42	35
O=C(NCC1CCCO1)c1ccc2c(c1)N(Cc1ccccc1)CCS2 (configuration not stated)	i	i	i	i	41	i
CC(C)Oc1ccc(CNC(=S)N/N=C/c2ccc([N+](=O)[O-])cc2)cc1	i	i	i	i	43.3	i
CC(C)(O)C#Cc1ccc(C(=O)N2CCN(c3ccc(Cl)cc3)CC2)cc1	i	i	i	i	49	40
O=C(CSc1nnnn1-c1ccccc1)NCCCN1CCCC1=O	i	i	i	nt	i	nt
Cc1ccc(C(=O)N2c3ccccc3OCC2C)cc1 (configuration not stated)	i	i	i	i	i	nt
SMILES	tim23-1 inh	TIM10 inh	NALP3 yeast inh	SKKanGAS inh	tim10-1 inh	tim10-1 conf
O=C(COc1ccccc1C(=O)O)Nc1nc2ccc([N+](=O)[O-])cc2s1	i	i	i	i	i	nt
O=S1(=O)CCS(=O)(=O)C1c1ccccc1	i	i	i	i	i	nt
Cc1ccccc1CNC(=O)c1ccc(Cl)c([N+](=O)[O-])c1	i	i	i	i	43.0	i
CC(C)c1ccc(NC(=S)Nc2ccc3cn[nH]c3c2)cc1	i	i	i	i	43	i
CC(C)n1nnc(-c2ccc(OCc3ccccc3F)cc2)n1	i	i	i	i	i	nt
C=CC[C@@H]1Cc2c(Br)ccc(Br)c2[C@@H](CC=C)N1	i	i	i	i	41	i
Cc1cc(N/N=C/c2ccc3c(c2)OCO3)nc2ccccc12	i	i	i	i	i	nt
COc1cc2c(cc1OC)/C(=C/c1ccc(Br)cc1)C(=O)OC2	i	i	i	i	43	i
O=C1OC(c2ccco2)=N/C1=C\c1ccc(-c2cccc(C(F)(F)F)c2)o1	i	i	i	i	46	i
CCOc1ccc(NS(=O)(=O)c2csc(C(N)=O)c2)cc1	i	i	i	i	i	nt
COCCNC(=O)C1CCCN(S(=O)(=O)c2ccc3c(c2)CC(C)N3C(=O)C2CC2)C1 (configuration not stated)	i	i	i	i	i	nt
CCOC(=O)C1CCCN(C(=O)c2ccc3oc(CCc4ccccc4)nc3c2)C1 (configuration not stated)	i	i	i	i	42	i
CCOc1ccc(N2C(=O)CCC2=O)cc1	i	i	i	i	i	nt
CCOc1ccc(N(Cc2ccc(OC)cc2)C(=O)c2ccco2)cc1	i	i	i	i	44.1	i
COC(=O)C1=C(C)N(C)C(=S)N(C)C1c1cccc(Br)c1 (configuration not stated)	i	i	i	i	42	i
CC(=O)c1ccc(S(=O)(=O)Nc2ccc(C(=O)N3CCC3)cc2)cc1	i	i	i	nt	i	nt
CCOC(=O)N1CCN(C(=O)c2ccc(NC(=O)c3ccc(C)cc3)cc2)CC1	i	i	i	i	44	i
S=C(NCCc1ccccc1)Nc1ccc(Nc2ccccc2)cc1	i	i	i	i	52	34
COc1cc(C(=S)N2CCCC2)ccc1OCc1ccc(C)cc1	i	i	i	i	i	nt
Clc1ccc2c(c1)c1ccccc1n2CN1CCOCC1	i	i	i	i	54	i
N/C(Cc1cccs1)=N\OC(=O)COc1ccc(Cl)cc1Cl	i	i	i	i	49	52
Cc1ccccc1Cn1cc(S(=O)(=O)c2ccc(C(C)C)cc2)c(=O)c2cc3c(cc21)OCO3	i	i	i	i	i	nt
Cc1ccccc1OCCC(=O)N1CCN(S(=O)(=O)c2ccc(Br)cc2)CC1	i	i	i	nt	i	nt
COc1ccc(CNC(=O)COC(=O)CN2C(=O)C3CC=CCC3C2=O)cc1 (configuration not stated)	i	i	i	nt	i	nt
Cc1c([N+](=O)[O-])c(C(=O)N2CCCC2)nn1C	i	i	i	i	i	nt
N#C/C(=C/c1ccccc1)c1nn(CCO)c(N)c1C#N	i	i	i	i	i	nt
COc1ccc(-c2cc(C(F)(F)F)nc(S(=O)(=O)CCC(=O)N3CCOCC3)n2)cc1	i	i	i	i	48	i
O=C(Nc1nc2ccccc2[nH]1)c1ccc(F)cc1	i	i	i	i	i	nt
O=C(c1ccc(Br)o1)N1CCN(c2ccccn2)CC1	i	i	i	i	i	nt
CC(=O)c1cccc(NC(=O)c2csc3c2CCCCC3)c1	i	i	i	i	i	nt
